Assay results published in PubChem BioAssay AID1159580 (chemical genetic matrix, 2015).
Out of some 5,500 compounds screened, about 2,000 (36%) were called active. Roughly 18% stayed inconclusive and do not appear here. No stated cut-off is given here; in the data, active means normalized growth mostly below about 0.91 (no sharp cut-off); inconclusive means no clear call, values can overlap the other calls; inactive means mostly above about 0.92. Some of the results follow.

Test: chemical genetic growth profiling, strain panel (AID 1159580);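 further: tested at 20 µM; growth read once vehicle control cultures reached saturation at 30 °C; 1 = growth at the plate median or of vehicle wells; lower values mean less growth of the strain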
Settings: growth OD

Measured: normalized growth

CC(C)CCCC(C)C1CCC2C3CC[C@H]4CCCC[C@]4(C)C3CC[C@]12C (some centres not stated)
inactive: S. cerevisiae deletion strains, locus YJR075W, strain HOC1, hits give low values 0.965 | S. cerevisiae deletion strains, locus YKL009W, strain mrt4, hits give low values 1.01 | S. cerevisiae deletion strains, locus YKL068W, hits give low values 0.993 | S. cerevisiae deletion strains, locus YKL085W, strain MDH1 (second series), hits give low values 1.02 | S. cerevisiae deletion strains, locus YKL085W, strain MDH1, hits give low values 1.02 | S. cerevisiae deletion strains, locus YKL160W, strain elf1, hits give low values 0.998 | S. cerevisiae deletion strains, locus YKL190W, strain CNB1, hits give low values 0.98 | S. cerevisiae deletion strains, locus YKR001C, strain vps1, hits give low values 0.996 | S. cerevisiae deletion strains, locus YKR026C, strain gcn3, hits give low values 0.998 | S. cerevisiae deletion strains, locus YKR091W, strain srl3, hits give low values 1.02 | S. cerevisiae deletion strains, locus YLL001W, strain dnm1, hits give low values 1.02 | S. cerevisiae deletion strains, locus YLL026W, hits give low values 1.02 | S. cerevisiae deletion strains, locus YLL041C, strain sdh2, hits give low values 1.01 | S. cerevisiae deletion strains, locus YLR027C, strain aat2, hits give low values 1.01 | S. cerevisiae deletion strains, locus YLR039C, strain RIC1, hits give low values 0.951 | S. cerevisiae deletion strains, locus YLR058C, strain SHM2, hits give low values 0.967 | S. cerevisiae deletion strains, locus YLR102C, strain apc9, hits give low values 0.977 | S. cerevisiae deletion strains, locus YLR113W, strain HOG1, hits give low values 1.03 | S. cerevisiae deletion strains, locus YLR221C, strain rsa3, hits give low values 1.02 | S. cerevisiae deletion strains, locus YLR258W, strain gsy2, hits give low values 1.02 | S. cerevisiae deletion strains, locus YLR262C, strain YPT6 (second series), hits give low values 1.02 | S. cerevisiae deletion strains, locus YLR262C, strain YPT6, hits give low values 0.945 | S. cerevisiae deletion strains, locus YLR268W, strain sec22, hits give low values 0.966 | S. cerevisiae deletion strains, locus YLR320W, strain mms22, hits give low values 1.02 | S. cerevisiae deletion strains, locus YLR330W, strain CHS5, hits give low values 0.999 | S. cerevisiae deletion strains, locus YLR342W, strain FKS1 (second series), hits give low values 1.04 | S. cerevisiae deletion strains, locus YLR342W, strain FKS1, hits give low values 1.02 | S. cerevisiae deletion strains, locus YLR357W, strain rsc2, hits give low values 1.04 | S. cerevisiae deletion strains, locus YLR370C, strain arc18, hits give low values 1.02 | S. cerevisiae deletion strains, locus YLR371W, strain rom2, hits give low values 0.998 | S. cerevisiae deletion strains, locus YLR384C, strain iki3, hits give low values 1.02 | S. cerevisiae deletion strains, locus YLR418C, strain cdc73, hits give low values 0.952 | S. cerevisiae deletion strains, locus YML016C, strain PPZ1, hits give low values 0.986 | S. cerevisiae deletion strains, locus YML032C, strain rad52, hits give low values 1 | S. cerevisiae deletion strains, locus YML120C, strain ndi1, hits give low values 1.02 | S. cerevisiae deletion strains, locus YML124C, strain tub3, hits give low values 1 | S. cerevisiae deletion strains, locus YMR058W, strain fet3, hits give low values 1.01 | S. cerevisiae deletion strains, locus YMR078C, strain ctf18, hits give low values 0.99 | S. cerevisiae deletion strains, locus YMR125W, strain sto1, hits give low values 1.03 | S. cerevisiae deletion strains, locus YMR129W, hits give low values 1.02 | S. cerevisiae deletion strains, locus YMR205C, strain PFK2, hits give low values 1.04 | S. cerevisiae deletion strains, locus YMR223W, strain ubp8, hits give low values 1 | S. cerevisiae deletion strains, locus YMR231W, strain pep5, hits give low values 1.02 | S. cerevisiae deletion strains, locus YMR263W, strain SAP30, hits give low values 0.949 | S. cerevisiae deletion strains, locus YMR307W, strain GAS1, hits give low values 1.07 | S. cerevisiae deletion strains, locus YNL067W, strain RPL9B, hits give low values 0.953 | S. cerevisiae deletion strains, locus YNL071W, strain lat1, hits give low values 1.01 | S. cerevisiae deletion strains, locus YNL128W, strain TEP1, hits give low values 0.941 | S. cerevisiae deletion strains, locus YNL153C, strain GIM3, hits give low values 0.962 | S. cerevisiae deletion strains, locus YNL183C, strain NPR1, hits give low values 0.922 | S. cerevisiae deletion strains, locus YNL209W, strain ssb2, hits give low values 1.02 | S. cerevisiae deletion strains, locus YNL233W, strain BNI4, hits give low values 0.983 | S. cerevisiae deletion strains, locus YNL248C, strain rpa49, hits give low values 0.992 | S. cerevisiae deletion strains, locus YNL250W, strain rad50, hits give low values 0.986 | S. cerevisiae deletion strains, locus YNL271C, strain bni1, hits give low values 0.993 | S. cerevisiae deletion strains, locus YNL298W, strain CLA4, hits give low values 0.998 | S. cerevisiae deletion strains, locus YNL307C, strain MCK1, hits give low values 1.01 | S. cerevisiae deletion strains, locus YNL322C, strain KRE1 (second series), hits give low values 1.02 | S. cerevisiae deletion strains, locus YNL322C, strain KRE1, hits give low values 0.971 | S. cerevisiae deletion strains, locus YNR049C, strain mso1, hits give low values 1.02 | S. cerevisiae deletion strains, locus YNR052C, strain pop2, hits give low values 0.996 | S. cerevisiae deletion strains, locus YOL006C, strain TOP1, hits give low values 0.935 | S. cerevisiae deletion strains, locus YOL012C, strain htz1 1.86 | S. cerevisiae deletion strains, locus YOL147C, strain pex11, hits give low values 0.992 | S. cerevisiae deletion strains, locus YOR001W, strain rrp6, hits give low values 0.993 | S. cerevisiae deletion strains, locus YOR061W, strain CKA2, hits give low values 0.964 | S. cerevisiae deletion strains, locus YOR069W, strain VPS5, hits give low values 1.01 | S. cerevisiae deletion strains, locus YOR070C, strain gyp1, hits give low values 1.02 | S. cerevisiae deletion strains, locus YOR080W, strain dia2, hits give low values 1.02 | S. cerevisiae deletion strains, locus YOR083W, strain WHI5, hits give low values 0.991 | S. cerevisiae deletion strains, locus YOR106W, strain vam3, hits give low values 1.01 | S. cerevisiae deletion strains, locus YOR136W, strain idh2, hits give low values 1 | S. cerevisiae deletion strains, locus YOR144C, strain elg1, hits give low values 0.981 | S. cerevisiae deletion strains, locus YOR184W, strain ser1, hits give low values 1.01 | S. cerevisiae deletion strains, locus YOR231W, strain MKK1, hits give low values 0.992 | S. cerevisiae deletion strains, locus YOR265W, strain rbl2, hits give low values 1.02 | S. cerevisiae deletion strains, locus YOR270C, strain vph1, hits give low values 1.03 | S. cerevisiae deletion strains, locus YOR290C, strain snf2, hits give low values 0.984 | S. cerevisiae deletion strains, locus YOR316C, strain cot1, hits give low values 0.981 | S. cerevisiae deletion strains, locus YPL051W, strain arl3, hits give low values 0.997 | S. cerevisiae deletion strains, locus YPL055C, strain LGE1, hits give low values 0.934 | S. cerevisiae deletion strains, locus YPL078C, strain atp4, hits give low values 0.996 | S. cerevisiae deletion strains, locus YPL106C, strain sse1, hits give low values 1.05 | S. cerevisiae deletion strains, locus YPL240C, strain hsp82, hits give low values 1 | S. cerevisiae deletion strains, locus YPL241C, strain CIN2, hits give low values 0.993 | S. cerevisiae deletion strains, locus YPL256C, strain CLN2, hits give low values 0.978 | S. cerevisiae deletion strains, locus YPR119W, strain clb2, hits give low values 0.999 | S. cerevisiae deletion strains, locus YPR141C, strain kar3, hits give low values 0.966 | S. cerevisiae deletion strains, locus YPR163C, strain tif3, hits give low values 1 | S. cerevisiae deletion strains, locus YPR167C, strain met16, hits give low values 0.982 | S. cerevisiae deletion strains, strain wtn01, hits give low values 0.982 | S. cerevisiae strains, strain wild type, hits give low values 0.984
